Bioassay records deposited in PubChem BioAssay by several laboratories.
Hits are enriched below; roughly 4.3% of the tested compounds scored in any of these assays.
HSF-1 act = HSF-1 activators, primary screen, NIH3T3-HGL cells, MG132 stress, luminescence, single point | NIH3T3-HGL HSF-1 luciferase reporter, 8 h; 100% = twice DMSO control signal | activation, % at 9 µM | 300,000 compounds, 1.7% hits;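 active = mean replicate activation of at least 50% with a set share of replicates each reaching 50%; inconclusive = only one of those two conditions met; inactive = mean below 50% and too few replicates reaching it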
HSF1 inhib = HSF1 inhibitors in luciferase reporter cells, primary screen, cell-based, NIH3T3, luminescence; activity change, negative = inhibition, % at 7.5 µM (by protocol); 300,000 compounds, 0.77% hits; NIH3T3-HGL HSE-luciferase, MG132-induced, luminescence 8 h; active compounds read low;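 active = more than half of replicate wells show activity change below -50%, luminescence cut by over half; inconclusive = some wells, but at most half, below -50%; inactive = no replicate well below -50%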;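 also: luciferase reports HSF-1 transcriptional activity via heat shock element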
MITF TRPM1 HTS = activators of MITF-driven TRPM1 promoter reporter, primary screen, cell-based, SK-MEL-5, luciferase, single point. SK-MEL-5 TRPM1-promoter luciferase, 24 h; % of positive control, neutral wells = 0. activation, % at 12.5 µM. 300,000 compounds, 0.75% hits. AID 588334, 2011;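 active = mean activation of at least 80% with every replicate also reaching 80%; inconclusive = mean reaches 80% but some replicate falls short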
esBAF inh = Bmi1 luciferase reporter increase in mESCs, primary screen, esBAF inhibitor project, mouse ES cells, Bmi1 luciferase knock-in, single point. 24 h; 100% = twice the neutral-well signal. reporter increase, % at 12.5 µM. 350,000 compounds, 2% hits. AID 602393, 2012; in the data active = activation above about 40%; inconclusive = no clear call, values can overlap the other calls;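 also: a rise in the Bmi1 reporter signal indicates esBAF inhibition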
Wnt bcat act = Wnt/beta-catenin pathway activators, primary screen, cell-based, plate reader, single point | Wnt/beta-catenin reporter cell assay, activator | activation, % at 9.35 µM | 300,000 compounds, 1.2% hits | AID 743398, 2014; in the data active = activation above about 30%, passing the limit was not always enough; inconclusive = no clear call, values can overlap the other calls
SMARCA2 activ = SMARCA2 (BRM) function activators, primary screen, cell-based, luminescence, high throughput; MG213 cells, MMTV-luciferase reporter, dexamethasone, overnight; activation, % at 9.1 µM; 370,000 compounds, 1% hits; in the data active = activation above about 7.8%
A number is an active result; . = inactive; ? = inconclusive; / = not tested or not shown.

SMILES	HSF-1 act	HSF1 inhib	MITF TRPM1 HTS	esBAF inh	Wnt bcat act	SMARCA2 activ
O=C(N/N=C/c1cn(-c2ccccc2)nc1-c1ccc(F)cc1)c1ccc2c(c1)OCO2	.	.	.	/	/	.
CN(C)S(=O)(=O)Oc1cccc(C(=O)Nc2ccc(Cl)c(Cl)c2)c1	.	.	.	72.2	/	.
CCC(C)(C)C(=O)Nc1nnc(CCc2ccccc2)s1	.	.	.	62	.	.
C[C@H](O)C#Cc1cnc2c(c1)C(=O)N([C@H](C)CO)C[C@@H](C)[C@@H](CN(C)C(=O)CN1CCOCC1)O2	/	/	/	.	/	/
CCN(CC)CCNc1ccc(CO)c2sc3ccccc3c(=O)c12	.	.	.	.	.	.
CNS(=O)(=O)c1cccc(C(=O)Nc2cccc(Cl)c2)c1	.	.	/	48.2	/	.
COc1ccc(C(=O)Nc2nc3ccccc3[nH]2)cc1	.	.	.	.	.	.
Cc1c2c(=O)n(-c3nc4ccccc4s3)nc-2cc(O)n1Cc1ccccc1	/	/	.	/	/	/
Cc1cc(NCc2ccccn2)n2ncc(-c3ccccc3)c2n1	76.3	.	/	51.5	55.8	.
CCNC(=O)C[C@H]1CC[C@H](NC(=O)C2CCOCC2)[C@H](CO)O1	/	/	/	.	/	/
CCOC(=O)C1CCN(c2ccc(-c3cccs3)nn2)CC1	.	.	84	.	38	.
C/C(CC(=O)Nc1ccc(N(C)C)cc1)=N\NC(=O)c1ccncc1	.	.	.	.	.	.
CC(C)C[C@H](NC(=O)N1CCCCCC1)C(=O)O	.	-51	.	/	.	.
COc1ccc(-c2csc(Nc3ccccc3)[n+]2CC(O)c2ccc([N+](=O)[O-])cc2)cc1 (centres undefined)	.	.	.	/	.	.
COc1cccc(-c2nc(COc3ccc(Cl)cc3Cl)no2)c1	/	/	/	.	.	.
N#CCc1c(C#N)c(N)nc(N2CCN(S(=O)(=O)c3ccccc3)CC2)c1C#N	86	.	.	.	.	.
Cn1nc(-c2ccc(C(=O)NCCO)cc2)c2ccccc2c1=O	.	.	.	/	.	.
O=C(NCC(F)(F)F)[C@@H]1[C@@H](CO)[C@@H]2Cn3c(cccc3=O)[C@@H]2N1C(=O)C1CCC1	/	/	/	.	/	/
CC(=O)N(C)C1=C(O)c2ccccc2C(=O)C1=O	.	-89.7	.	.	/	.
O=C(CO)N/N=C/c1ccc(Cl)cc1	.	.	.	.	/	.
O=C(N[C@H]1CC[C@@H](CCNS(=O)(=O)c2ccccc2)O[C@@H]1CO)c1cccnc1	/	/	/	.	/	/
O=C1CC(c2ccccc2)Oc2cc(O)cc(O)c21 (centres undefined)	.	.	/	60.3	.	.
CC(C)N1CCC2(CC1)Oc1ccc(Br)cc1C1CC(c3cccnc3)=NN12 (centres undefined)	.	.	/	.	.	.
Cc1nc([N+](=O)[O-])c(Sc2nc3ccccc3[nH]2)n1Cc1ccccc1	56	.	.	/	/	.
Cc1nc(NCCc2ccc(F)cc2)c(C#N)c(C)c1[N+](=O)[O-]	51	.	.	/	/	.
SMILES	HSF-1 act	HSF1 inhib	MITF TRPM1 HTS	esBAF inh	Wnt bcat act	SMARCA2 activ
CCOC(=O)c1ccc2nc(Nc3nc4ccc(F)cc4s3)sc2c1	.	-80.0	.	/	.	.
Cc1c(/C(O)=C2/C(=O)C(=O)N(CCN(C)C)C2c2ccc(C(C)C)cc2)cnn1-c1ccccc1 (centres undefined)	.	.	/	/	.	.
Cc1ccc(NC(=O)c2cc3cccc([N+](=O)[O-])c3[nH]2)cc1	164	.	/	/	.	.
O=[N+]([O-])c1ccccc1-c1cc(-c2ccccc2O)n[nH]1	.	.	.	55.1	35.6	.
Cc1cc(C)cc(NC(=O)COC(=O)c2cccc(S(=O)(=O)N3CCCCC3)c2)c1	/	/	.	.	33	.
O=[N+]([O-])c1ccc2nc(-c3ccccc3)[nH]c2c1	.	.	103	/	68	.
COc1ccc(-c2ccc(C(=S)N3CCN(C(C)=O)CC3)o2)cc1	/	/	.	.	.	.
Cc1ccc(S(=O)(=O)N(C)C[C@@H]2OCCCC[C@H](C)Oc3ccc(NC(=O)NC4CCCCC4)cc3C(=O)N([C@H](C)CO)C[C@H]2C)cc1	/	/	/	.	/	/
O=C(N[C@@H]1CC[C@@H](CCn2cc(-c3ccccc3F)nn2)O[C@H]1CO)c1ccc2c(c1)OCO2	/	/	/	.	/	/
COCC(=O)Nc1ccc2c(c1)OC[C@H](C)N(CC1CC1)C[C@@H](C)[C@@H](OC)CN(C)C2=O	/	/	/	.	/	/
CS(=O)(=O)N1CCC(C(=O)Nc2ccc(F)cc2F)CC1	.	.	.	/	/	.
COc1ccc(C(=O)NCC(=O)OCC(=O)c2c[nH]c3ccccc23)cc1	/	/	/	.	.	.
C=Cc1cccc(NC(=O)COc2ccccc2)c1	57	.	.	.	/	.
COc1ccc(-n2nc3cc(C)c(NC(=O)C(C)C)cc3n2)cc1	.	.	/	/	/	/
C/C(=N/NC(=O)c1ccoc1C)C12CC3CC(CC(C3)C1)C2	59	.	.	57	/	.
COc1ccc(-c2ccc(C(=O)Nc3ccc(OC)nc3)c3occc23)c(C)c1	/	/	/	.	.	.
O=C(O)c1cccc(Nc2nc(-c3cc4ccccc4oc3=O)cs2)c1	.	.	.	50.9	.	.
CCCC(=O)Nc1ccc2c(c1)OC[C@@H](C)N(C(=O)CN(C)C)C[C@H](C)[C@@H](OC)CN(C)C2=O	/	/	/	.	/	/
CC(C)(C)n1cnc2cc(NC(=O)c3ccc(Cl)cc3)ccc21	.	.	/	.	43	.
COc1ccc(-c2csc(C(O)c3ccc(OC)cc3)n2)cc1 (centres undefined)	/	/	/	.	.	.
CCC1CCCN1Cn1cnc2c([nH]c3ccc(C)cc32)c1=O (centres undefined)	/	/	.	/	.	.
Nn1c(SCC(=O)N2CCOCC2)nnc1C1CC1	83.1	.	.	.	.	.
COc1ccc(-n2c(C)cc(-c3csc(NC(=O)c4ccc(S(=O)(=O)N(C)C)cc4)n3)c2C)cc1	.	-54	.	.	.	.
Cc1noc(C(=O)Nc2ccc(F)cc2F)c1Cl	.	.	.	.	.	.
Cc1cccc(OCCCn2c(=O)oc3ccccc32)c1	.	.	.	48	.	.
CCc1nc(SCC(=O)NCCc2ccc(OC)c(OC)c2)c2c(=O)n(C)c(=O)n(C)c2n1	.	-77.7	.	.	.	.
CC(C)(C)c1cc(NC(=O)CCSc2nnc3ccccn23)cc(C(C)(C)C)c1	54	.	/	.	.	.
